# B1: unnamed (peptide)
# chain: TKFRISLGLPVGAIM
# B2: unnamed (peptide)
# chain: VDFTLPPPPPPPGLD
# Legend:
# Assay in all cases: SPOT peptide array binding signal intensity (averaged, normalized) (arbitrary units (background-subtracted, floor 0; scale differs between SH3 domains)); higher = stronger binding of the SH3 domain to the peptide
# AgAbp1 = molecular target: AgAbp1
# Method in brief: (§1)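 GST-fused SH3 domains, from four yeast species, were produced in E. coli BL21(DE3) and captured on glutathione Sepharose. Membranes of cellulose carrying synthetic 15-mer peptides, in which cysteines had been replaced by serines, were exposed to each domain at 10 μg/ml overnight at 4°C in TBS-based blocking buffer. After anti-GST antibody, an HRP anti-mouse secondary and luminol, spots were imaged and quantified using Genespotter. Binding signal is normalized and background-subtracted spot intensity, averaged over replicates, in arbitrary units that differ between domains.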
# AgBbc1 = molecular target: AgBbc1
# Method in brief: as §1
# AgBem1-D1 = molecular target: AgBem1-D1
# Method in brief: as §1
# AgBzz1-D1 = molecular target: AgBzz1-D1
# Method in brief: as §1
# AgBzz1-D2 = molecular target: AgBzz1-D2
# Method in brief: as §1
# AgCyk3 = molecular target: AgCyk3
# Method in brief: as §1
# AgFus1 = molecular target: AgFus1
# Method in brief: as §1
# AgHof1 = molecular target: AgHof1
# Method in brief: as §1
# AgHse1 = molecular target: AgHse1
# Method in brief: as §1
# AgLsb1 = molecular target: AgLsb1
# Method in brief: as §1
# AgLsb4 = molecular target: AgLsb4
# Method in brief: as §1
# AgMyo5 = molecular target: AgMyo5
# Method in brief: as §1
# AgNbp2 = molecular target: AgNbp2
# Method in brief: as §1
# AgRvs167 = molecular target: AgRvs167
# Method in brief: as §1
# AgSho1 = molecular target: AgSho1
# Method in brief: as §1
# AgSla1-D1-D2 = molecular target: AgSla1-D1-D2
# Method in brief: as §1
# AgSla1-D3 = molecular target: AgSla1-D3
# Method in brief: as §1
# CaAbp1-D1 = molecular target: CaAbp1-D1
# Method in brief: as §1
# CaAbp1-D2 = molecular target: CaAbp1-D2
# Method in brief: as §1
# CaBbc1 = molecular target: CaBbc1
# Method in brief: as §1
# CaBem1-D1 = molecular target: CaBem1-D1
# Method in brief: as §1
# CaBzz1-D1 = molecular target: CaBzz1-D1
# Method in brief: as §1
# CaBzz1-D2 = molecular target: CaBzz1-D2
# Method in brief: as §1
# CaCyk3 = molecular target: CaCyk3
# Method in brief: as §1
# CaFus1 = molecular target: CaFus1
# Method in brief: as §1
# CaHof1 = molecular target: CaHof1
# Method in brief: as §1
# CaHse1 = molecular target: CaHse1
# Method in brief: as §1
# CaLsb1 = molecular target: CaLsb1
# Method in brief: as §1
# CaLsb4 = molecular target: CaLsb4
# Method in brief: as §1
# CaMyo5 = molecular target: CaMyo5
# Method in brief: as §1
# CaNbp2 = molecular target: CaNbp2
# Method in brief: as §1
# CaRvs167 = molecular target: CaRvs167
# Method in brief: as §1
# CaRvs167-3 = molecular target: CaRvs167-3
# Method in brief: as §1
# CaSho1 = molecular target: CaSho1
# Method in brief: as §1
# CaSla1-D1-D2 = molecular target: CaSla1-D1-D2
# Method in brief: as §1
# CaSla1-D3 = molecular target: CaSla1-D3
# Method in brief: as §1
# ScAbp1 = molecular target: ScAbp1
# Method in brief: as §1
# ScBbc1 = molecular target: ScBbc1
# Method in brief: as §1
# ScBem1-D1 = molecular target: ScBem1-D1
# Method in brief: as §1
# ScBzz1-D1 = molecular target: ScBzz1-D1
# Method in brief: as §1
# ScBzz1-D2 = molecular target: ScBzz1-D2
# Method in brief: as §1
# ScCyk3 = molecular target: ScCyk3
# Method in brief: as §1
# ScFus1 = molecular target: ScFus1
# Method in brief: as §1
# ScHof1 = molecular target: ScHof1
# Method in brief: as §1
# ScHse1 = molecular target: ScHse1
# Method in brief: as §1
# ScLsb1 = molecular target: ScLsb1
# Method in brief: as §1
# ScLsb2 = molecular target: ScLsb2
# Method in brief: as §1
# ScLsb3 = molecular target: ScLsb3
# Method in brief: as §1
# ScLsb4 = molecular target: ScLsb4
# Method in brief: as §1
# ScMyo3 = molecular target: ScMyo3
# Method in brief: as §1
# ScMyo5 = molecular target: ScMyo5
# Method in brief: as §1
# ScNbp2 = molecular target: ScNbp2
# Method in brief: as §1
# ScPex13 = molecular target: ScPex13
# Method in brief: as §1
# ScRvs167 = molecular target: ScRvs167
# Method in brief: as §1
# ScSho1 = molecular target: ScSho1
# Method in brief: as §1
# ScSla1-D1-D2 = molecular target: ScSla1-D1-D2
# Method in brief: as §1
# ScSla1-D3 = molecular target: ScSla1-D3
# Method in brief: as §1
# SpAbp1-D1 = molecular target: SpAbp1-D1
# Method in brief: as §1
# SpBbc1 = molecular target: SpBbc1
# Method in brief: as §1
# SpBzz1-D1 = molecular target: SpBzz1-D1
# Method in brief: as §1
# SpBzz1-D2 = molecular target: SpBzz1-D2
# Method in brief: as §1
# SpCyk3 = molecular target: SpCyk3
# Method in brief: as §1
# SpHof1 = molecular target: SpHof1
# Method in brief: as §1
# SpHof1-2 = molecular target: SpHof1-2
# Method in brief: as §1
# SpHof1-3 = molecular target: SpHof1-3
# Method in brief: as §1
# SpHse1 = molecular target: SpHse1
# Method in brief: as §1
# SpLsb1 = molecular target: SpLsb1
# Method in brief: as §1
# SpLsb4 = molecular target: SpLsb4
# Method in brief: as §1
# SpMyo1 = molecular target: SpMyo1
# Method in brief: as §1
# SpNbp2 = molecular target: SpNbp2
# Method in brief: as §1
# SpPex13 = molecular target: SpPex13
# Method in brief: as §1
# SpRvs167 = molecular target: SpRvs167
# Method in brief: as §1
# SpSla1-D1-D2 = molecular target: SpSla1-D1-D2
# Method in brief: as §1
# SpSla1-D3 = molecular target: SpSla1-D3
# Method in brief: as §1
binder,measurement,setting,value
B1,SPOT peptide array binding signal intensity,AgAbp1,4
same,SPOT peptide array binding signal intensity,AgBbc1,108
same,SPOT peptide array binding signal intensity,AgBem1-D1,429
same,SPOT peptide array binding signal intensity,AgBzz1-D1,100
same,SPOT peptide array binding signal intensity,AgBzz1-D2,109
same,SPOT peptide array binding signal intensity,AgCyk3,66
same,SPOT peptide array binding signal intensity,AgFus1,1490
same,SPOT peptide array binding signal intensity,AgHof1,91.5
same,SPOT peptide array binding signal intensity,AgHse1,911
same,SPOT peptide array binding signal intensity,AgLsb1,28
same,SPOT peptide array binding signal intensity,AgLsb4,513
same,SPOT peptide array binding signal intensity,AgMyo5,3.75
same,SPOT peptide array binding signal intensity,AgNbp2,422
same,SPOT peptide array binding signal intensity,AgRvs167,21.3
same,SPOT peptide array binding signal intensity,AgSho1,548
same,SPOT peptide array binding signal intensity,AgSla1-D1-D2,176
same,SPOT peptide array binding signal intensity,AgSla1-D3,12
same,SPOT peptide array binding signal intensity,CaAbp1-D1,112
same,SPOT peptide array binding signal intensity,CaAbp1-D2,134
same,SPOT peptide array binding signal intensity,CaBbc1,225
same,SPOT peptide array binding signal intensity,CaBem1-D1,199
same,SPOT peptide array binding signal intensity,CaBzz1-D1,592
same,SPOT peptide array binding signal intensity,CaBzz1-D2,334
same,SPOT peptide array binding signal intensity,CaCyk3,162
same,SPOT peptide array binding signal intensity,CaFus1,4760
same,SPOT peptide array binding signal intensity,CaHof1,1.25
same,SPOT peptide array binding signal intensity,CaHse1,193
same,SPOT peptide array binding signal intensity,CaLsb1,31
same,SPOT peptide array binding signal intensity,CaLsb4,280
same,SPOT peptide array binding signal intensity,CaMyo5,69.2
same,SPOT peptide array binding signal intensity,CaNbp2,498
same,SPOT peptide array binding signal intensity,CaRvs167,245
same,SPOT peptide array binding signal intensity,CaRvs167-3,2240
same,SPOT peptide array binding signal intensity,CaSho1,1360
same,SPOT peptide array binding signal intensity,CaSla1-D1-D2,126
same,SPOT peptide array binding signal intensity,CaSla1-D3,602
same,SPOT peptide array binding signal intensity,ScAbp1,13
same,SPOT peptide array binding signal intensity,ScBbc1,17
same,SPOT peptide array binding signal intensity,ScBem1-D1,66
same,SPOT peptide array binding signal intensity,ScBzz1-D1,95
same,SPOT peptide array binding signal intensity,ScBzz1-D2,392
same,SPOT peptide array binding signal intensity,ScCyk3,292
same,SPOT peptide array binding signal intensity,ScFus1,2830
same,SPOT peptide array binding signal intensity,ScHof1,2.5
same,SPOT peptide array binding signal intensity,ScHse1,1460
same,SPOT peptide array binding signal intensity,ScLsb1,19.8
same,SPOT peptide array binding signal intensity,ScLsb2,30
same,SPOT peptide array binding signal intensity,ScLsb3,329
same,SPOT peptide array binding signal intensity,ScLsb4,72
same,SPOT peptide array binding signal intensity,ScMyo3,4
same,SPOT peptide array binding signal intensity,ScMyo5,12
same,SPOT peptide array binding signal intensity,ScNbp2,702
same,SPOT peptide array binding signal intensity,ScPex13,65.5
same,SPOT peptide array binding signal intensity,ScRvs167,80.7
same,SPOT peptide array binding signal intensity,ScSho1,2880
same,SPOT peptide array binding signal intensity,ScSla1-D1-D2,333
same,SPOT peptide array binding signal intensity,ScSla1-D3,122
same,SPOT peptide array binding signal intensity,SpAbp1-D1,68
same,SPOT peptide array binding signal intensity,SpBbc1,55
same,SPOT peptide array binding signal intensity,SpBzz1-D1,537
B2,SPOT peptide array binding signal intensity,CaNbp2,≤ 0
same,SPOT peptide array binding signal intensity,CaRvs167,1
same,SPOT peptide array binding signal intensity,CaRvs167-3,0.25
same,SPOT peptide array binding signal intensity,CaSho1,≤ 0
same,SPOT peptide array binding signal intensity,CaSla1-D1-D2,≤ 0
same,SPOT peptide array binding signal intensity,CaSla1-D3,≤ 0
same,SPOT peptide array binding signal intensity,ScAbp1,≤ 0
same,SPOT peptide array binding signal intensity,ScBbc1,≤ 0
same,SPOT peptide array binding signal intensity,ScBem1-D1,≤ 0
same,SPOT peptide array binding signal intensity,ScBzz1-D1,6
same,SPOT peptide array binding signal intensity,ScBzz1-D2,≤ 0
same,SPOT peptide array binding signal intensity,ScCyk3,1
same,SPOT peptide array binding signal intensity,ScFus1,≤ 0
same,SPOT peptide array binding signal intensity,ScHof1,17.8
same,SPOT peptide array binding signal intensity,ScHse1,≤ 0
same,SPOT peptide array binding signal intensity,ScLsb1,≤ 0
same,SPOT peptide array binding signal intensity,ScLsb2,1.5
same,SPOT peptide array binding signal intensity,ScLsb3,≤ 0
same,SPOT peptide array binding signal intensity,ScLsb4,≤ 0
same,SPOT peptide array binding signal intensity,ScMyo3,1810
same,SPOT peptide array binding signal intensity,ScMyo5,1800
same,SPOT peptide array binding signal intensity,ScNbp2,≤ 0
same,SPOT peptide array binding signal intensity,ScPex13,4.75
same,SPOT peptide array binding signal intensity,ScRvs167,2.33
same,SPOT peptide array binding signal intensity,ScSho1,≤ 0
same,SPOT peptide array binding signal intensity,ScSla1-D1-D2,≤ 0
same,SPOT peptide array binding signal intensity,ScSla1-D3,≤ 0
same,SPOT peptide array binding signal intensity,SpAbp1-D1,≤ 0
same,SPOT peptide array binding signal intensity,SpBbc1,0.5
same,SPOT peptide array binding signal intensity,SpBzz1-D1,1630
same,SPOT peptide array binding signal intensity,SpBzz1-D2,7
same,SPOT peptide array binding signal intensity,SpCyk3,1
same,SPOT peptide array binding signal intensity,SpHof1,≤ 0
same,SPOT peptide array binding signal intensity,SpHof1-2,0.75
same,SPOT peptide array binding signal intensity,SpHof1-3,1.75
same,SPOT peptide array binding signal intensity,SpHse1,11
same,SPOT peptide array binding signal intensity,SpLsb1,0.5
same,SPOT peptide array binding signal intensity,SpLsb4,≤ 0
same,SPOT peptide array binding signal intensity,SpMyo1,1110
same,SPOT peptide array binding signal intensity,SpNbp2,≤ 0
same,SPOT peptide array binding signal intensity,SpPex13,≤ 0
same,SPOT peptide array binding signal intensity,SpRvs167,1
same,SPOT peptide array binding signal intensity,SpSla1-D1-D2,≤ 0
same,SPOT peptide array binding signal intensity,SpSla1-D3,≤ 0

# Source: the supplement of paper PMC4466140
